For this experiment, the system named is HEK293 WT BDD-FVIII-Gluc. Nature of the experiment: secreted FVIII-Gluc luciferase Z-score vs DMSO control; higher = more FVIII-Gluc secretion. Conditions: 5 µM. The method, then: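 Natural plant-compound library (480 compounds, ST catalogue IDs) screened on HEK293 cells stably expressing WT BDD-FVIII-Gaussia luciferase fusion at 5 µM. Secreted Gluc activity in the medium is given as a Z-score relative to DMSO controls.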
Regarding `CN1CCc2cccc3c2C1Cc1ccc(O)c(O)c1-3` (centres undefined), the “secreted FVIII-Gluc luciferase Z-score” value was -0.131. Next, `CC(C)=CCC/C(C)=C/CC/C(C)=C/CO`: 0.255; `COc1ccc2c(=O)cc(-c3ccc(O)cc3)oc2c1`: 0.228. The figure for `C=CC(C)(O)CCCC(C)CCCC(C)CCCC(C)C` (centres undefined) is 0.179; for `CNC[C@H](O)c1ccc(O)c(O)c1` it is 0.948; for `CCn1nc(C(=O)O)c(=O)c2cc3c(cc21)OCO3` it is -1.17. Consider `C[C@H]1[C@H]2CC[C@H]3[C@@H]4CC=C5C[C@@H](N(C)C)CC[C@]5(C)[C@H]4CC[C@]23CN1C`, for which the “secreted FVIII-Gluc luciferase Z-score” value turned out to be 0.23. Next, `Nc1ncnc2c1ncn2[C@H]1C[C@H](O)[C@@H](CO)O1`: 1.23.

Take `C[C@H](C(=O)O)c1cccc(C(=O)c2ccccc2)c1`: the “secreted FVIII-Gluc luciferase Z-score” value came out at 0.342. Next, `COc1ccc(-c2coc3ccc(OC4OC(COC(C)=O)C(OC(C)=O)C(OC(C)=O)C4OC(C)=O)c(OC(C)=O)c3c2=O)cc1` (centres undefined): -0.543; `C[C@@H]1O[C@@H](OC[C@H]2O[C@@H](Oc3c(-c4cccc(O)c4O)oc4cc(O)cc(O)c4c3=O)[C@H](O)[C@@H](O)[C@@H]2O)[C@H](O)[C@H](O)[C@H]1O`: 1.27; `CC1=C(/C=C/C(C)=C/C=C/C(C)=C/C(=O)O)C(C)(C)CCC1`: -0.377. `CC1=CCC2(C)CCC(O)(C(C)C)C2C(OC(=O)c2ccc(O)cc2)C1` (centres undefined): the “secreted FVIII-Gluc luciferase Z-score” value was 0.752. Consider `COc1ccc([C@@H]2CC(=O)c3c(O)cc(O)cc3O2)cc1O`, for which the “secreted FVIII-Gluc luciferase Z-score” value is 0.825.

Consider `COc1ccc(-c2oc3ccccc3c(=O)c2O)cc1`, for which the “secreted FVIII-Gluc luciferase Z-score” value was -1.09. On to `COc1ccc(-c2coc3cc(O)ccc3c2=O)cc1`, for which the “secreted FVIII-Gluc luciferase Z-score” value is 0.632. Next, `CCOC(=O)CCC(=O)OC1C(OC2C(C)C(OC3CC(C)(OC)C(O)C(C)O3)C(C)C(=O)OC(CC)C(C)(O)C(O)C(C)C(=O)C(C)CC2(C)O)OC(C)CC1N(C)C` (centres undefined): 0.0842. Next, `CC(C)(S)[C@H](N)C(=O)O`: 0.41. For the compound `O=c1c(O)c(-c2ccc(O)cc2)oc2cc(O)cc(O)c12`, the “secreted FVIII-Gluc luciferase Z-score” value is -0.239. The figure for `C/C(=C\CNc1ncnc2nc[nH]c12)CO` is 0.549.

Regarding `O=c1ccn([C@@H]2O[C@H](CO)[C@@H](O)[C@H]2O)c(=O)[nH]1`, the “secreted FVIII-Gluc luciferase Z-score” value stood at 0.943. The figure for `O=C(/C=C/c1ccc(O)cc1)c1ccccc1O` is 0.315; for `CC(C)=CCc1c(O)cc(O)c2c1O[C@H](c1ccccc1)CC2=O` it is -0.692.

As for `Cc1ccc(C(=O)[C@@H]2[C@H]3C4COC(O4)C(=O)[C@@H]3[C@H]3C=Cc4ccccc4N32)cc1` (some centres undefined), the “secreted FVIII-Gluc luciferase Z-score” value was -0.368.

(Values after the supplement of paper PMC12024529.)
